Data taken from ChEMBL document CHEMBL4513216, “Probing the Open Global Health Chemical Diversity Library for Multistage-Active Starting Points for Next-Generation Antimalarials” (ACS Infect Dis, 2020).
In all, about 65,000 compounds went through this assay and about 2,100 (3.2%) showed an effect of 50% or more. The median lay at about -52%. The sample holds strong results, similar compounds and a random draw of the others, so the mix is not that of the screen.

What follows are compounds tested on Plasmodium falciparum (assay: Screen against P. falciparum Asexual Blood Stage (ABS), at 5uM). Conditions: tested at 5 uM.
Type: functional, Dd2

| SMILES | INHIBITION [%] |
| --- | --- |
| Cc1cc2c(N3CCC(N(C)Cc4nccs4)CC3)ncnc2s1 | -19.4 |
| CC(C)(C)c1cc(C(=O)NCCN2CCCS2(=O)=O)[nH]n1 | 34.4 |
| NC(=O)C1CCN(C(=O)NC2CCN(CC3CCCC3)C2)CC1 (stereo not given) | -53.5 |
| Cc1ccc(C(=O)N2CCC(Oc3ccc(C)c(C)c3)CC2)c(=O)[nH]1 | -19.9 |
| COc1ccc(-c2ccccc2CN)c(OC)c1 | 60.2 |
| CCOCc1nc2c(c(N(C)Cc3ccsc3)n1)CCNCC2 | 64.4 |
| COCc1nc(N(C)CCSc2ccccc2)c2cnn(C)c2n1 | -14.2 |
| CN(Cc1ccc(F)cc1)S(=O)(=O)N1CCOCC1 | -118 |
| COCCN1CCN(Cc2csc(-c3cnn(C)c3)n2)CC1 | -30.6 |
| CC(C)(C)NC(=O)CN1CCCNCC1 | -113 |
| COc1ccc(-c2cnc(N(C)C)nc2C2CNCCO2)cc1 (stereo not given) | 28.8 |
| OC(CNC1CCOCC1)c1ccc(Cl)c(F)c1 (stereo not given) | 50.9 |
| CCCOc1c(Cl)cc(C(=O)N2CCOC23CCN(C)CC3)cc1Cl | -5.1 |
| OC(c1ccccn1)C1CCN(Cc2cc3n(n2)CCNC3)CC1 (stereo not given) | -27.2 |
| CNc1nc(N2CCN(Cc3ccsc3)C(CCO)C2)nc2c1CCC2 (stereo not given) | 55.7 |
| c1cnnc(N2CCCC2CNCc2nc(-c3ccoc3)no2)c1 (stereo not given) | 35.2 |
| Cc1ccc(N2CC[C@H]3CO[C@H](CN(C)Cc4ccco4)[C@H]3C2)nn1 | -35.9 |
| O=C(NCCN1CCCCC1)c1ccn(-c2ccccc2)n1 | -37.9 |
| Cc1cccc(N2CCN(C(=O)Nc3cnn(CC(N)=O)c3)CC2)c1 | -67.3 |
| CC(C)(CNC(=O)C(C)(C)c1ccccc1F)C(N)=O | -83 |
| CS(=O)(=O)NCCCN1CCCC1c1cccc(Br)c1 (stereo not given) | 65.4 |
| Cc1ccccc1CN1C[C@@H](CN(C)CCO)[C@@H](CO)C1 | 7.46 |
| CN(C)S(=O)(=O)N1CC[C@]2(O)CCN(Cc3cccc(F)c3)C[C@@H]2C1 | 20.7 |
| COc1c(CNC2CCc3cc(F)ccc32)c(C(C)C)nn1C (stereo not given) | 59.7 |
| Cc1nn(C)c(N(C)C)c1CNCC(O)COc1cccc(F)c1 (stereo not given) | -0.711 |
| Cc1nc(C2(O)CCCNCC2)sc1CCOc1ccc(F)c(F)c1 (stereo not given) | 54.5 |
| Cc1nccn1-c1cccc(C2CCCN(C3CCCCC3)C2)n1 (stereo not given) | 44.3 |

| SMILES | INHIBITION [%] |
| --- | --- |
| COc1ncccc1C(=O)N1CC[C@H]2C[C@H](c3ccncn3)O[C@@H]2C1 | -27.7 |
| CC(C)CCN1CCc2[nH]nc(C(=O)N3CC=CC3)c2C1 | -95.1 |
| Cc1nc(C)c(C(C)NCc2c(C)nn(CC(C)C)c2N(C)C)s1 (stereo not given) | -40.1 |
| CN(C)c1ncc(I)c(C2CCCN2C)n1 (stereo not given) | 20.7 |
| CN(C)C(=O)CN1CCCCC1c1nc(N)ncc1-c1ccccc1 (stereo not given) | -40.8 |
| Cc1cc(C)n(CC(C)NC(=O)C2(c3ccc(F)cc3)CC2)n1 (stereo not given) | -44.3 |
| COc1ccccc1-c1ccc(C(=O)N2C[C@@H]3CC[C@H]2CN(C)C3)cc1 | -93.3 |
| Cc1ccc2c(c1)CN(C(=O)C1CCCCC1)C(CN(C)C)CO2 (stereo not given) | 66 |
| COCCN1CCC2(CC1)CC(NC(=O)C(C)C)c1ccccc1O2 (stereo not given) | -12.4 |
| CC(=O)N1CCCCC1c1nc(N)ncc1-c1ccccc1 (stereo not given) | -145 |
| Cn1cc(CN2CCCCC2c2ccc(-c3cnn(C)c3)nc2)cn1 (stereo not given) | -15.7 |
| CC(=O)N1CCC2(CCN(Cc3cccc(F)c3)CC2)CC1 | -58.8 |
| Cc1cnn(C2CCCN(C(=O)c3cccc(Cn4ccnc4)c3)C2)c1 (stereo not given) | -112 |
| O=C(NCCN1CCCCC1)c1scnc1Cl | -130 |
| CCc1c(C)sc2ncnc(N3C[C@H](O)[C@@H](N4CCCC4)C3)c12 | 62 |
| CC(C)=CCCC1(C)C=Cc2c(cc(C)n(CCC(=O)O)c2=O)O1 (stereo not given) | -18.9 |
| CC(=O)N1CCO[C@@H]2CN(S(=O)(=O)c3ccccc3F)C[C@@H]2C1 | -67.6 |
| Cc1ccc(C(=O)N2CCC3(CC2)CC(N2CCOCC2)C3)cc1 | -158 |
| Cc1ccc(CN(C)CC2(O)CCCN(C)C2)o1 (stereo not given) | 54.2 |
| O=C(c1ncoc1C1CC1)N1CCN(CCOc2ccccc2)CC1 | -35.9 |
| CCn1c(=O)c2sccc2n(CC(=O)Nc2cccc(Cl)c2)c1=O | -40 |
| COc1cc(C(=O)Nc2nc(C)no2)ccc1OC(F)F | -35.8 |
| COCCN1CCC2(CC1)CC(NC(=O)CC1CC1)c1ccccc1O2 (stereo not given) | -92.9 |
| Cn1c(CN2CCOCC2)cc(=O)c(O)c1CN1CCCCC1 | -211 |
| O=C(Nc1ccncc1)NC1CCN(c2ccccc2OC(F)F)C1 (stereo not given) | 64.4 |
| CN(Cc1cccnc1)c1nc(-c2ccccn2)nc2c1CCNCC2 | 55.3 |
| Cc1ccc(C(C)N(C)Cc2nc3c(cnn3C)c(=O)[nH]2)cc1 (stereo not given) | -137 |

| SMILES | INHIBITION [%] |
| --- | --- |
| CCS(=O)(=O)NC[C@]12COC[C@H]1CN(Cc1ccsc1)C2 | 19.6 |
| Clc1cccc(N2CCC(NCc3ncc[nH]3)C2)c1 (stereo not given) | 66.6 |
| CCn1cc(-c2cc(-c3cc(CN(C)C)cs3)nc(N)c2C#N)c(C)n1 | 60.3 |
| COCCc1noc(CN2CCc3nn(C(C)C)c(=O)cc3C2)n1 | -60.6 |
| CCN(CC1CN(Cc2ccn(C(C)C)n2)CCO1)c1cccnn1 (stereo not given) | -94 |
| OC(CNCCn1cccn1)c1cccc(F)c1 (stereo not given) | -25.4 |
| CN1CCN(C[C@@H]2OC[C@H]3CN(Cc4cccc(F)c4)CC[C@H]32)CC1 | 19.2 |
| CC(C)c1nccn1-c1cccc(C2CCCN(S(=O)(=O)N(C)C)C2)n1 (stereo not given) | -73.6 |
| Cc1n[nH]c(C)c1C1COCCN1C(=O)c1ccccc1 (stereo not given) | -119 |
| Cc1cccc(CN2C(=O)CC[C@@H]3[C@H]2CCN3Cc2ccc(F)cc2)n1 | -111 |
| CCNC(=O)[C@@H]1C[C@H](N)CN1c1cc(C(F)(F)F)nc(N(C)C)n1 | 20.4 |
| Cc1csc2ncnc(N3CCC(Cn4cc(C(C)(C)O)nn4)CC3)c12 | -46.7 |
| CC(=O)N1[C@H](CN(C)C)C[C@@H]2CN(C(=O)c3cnc(C)cn3)CC[C@@H]21 | 29 |
| Cc1ccc(CN2CCC3(CC(=O)N(c4ccc5c(c4)OCO5)C3)C2)o1 (stereo not given) | -11.7 |
| CCN(CC)C(=O)C1CCCN1C(=O)c1cccc(-n2cnnn2)c1 (stereo not given) | -72.5 |
| c1ccc(OCCNCc2cccs2)nc1 | -79.1 |
| CC(C)NC(=O)[C@H]1C[C@H]2OCC[C@H]2N(Cc2ccc3ccccc3n2)C1 | 3.39 |
| CNC(=O)c1cc2c(nc1NCC(C)C)CCN(c1ncccn1)CC2 | -98.4 |
| CN(C)CCN1CCN(Cc2cccc(C#N)c2)Cc2cccnc21 | 65.1 |
| Cc1ccc(CN(Cc2ncc[nH]2)C2CC(C)(C)NC(C)(C)C2)o1 | -15.9 |
| CC(C)(C(=O)NCC1CCN(Cc2cccnc2)C1)c1ccccc1 (stereo not given) | 53.2 |
| O=C(NCCc1cccs1)[C@H]1CO[C@H]2CCN(C3CCC3)C[C@H]2C1 | -9.07 |
| c1nc(N2CCOCC2)ncc1-c1cncn1CCCN1CCCCC1 | -102 |
| COc1ccccc1C(=O)N1Cc2cc(C)ccc2OCC1CN(C)C (stereo not given) | 60.8 |
| CCC[C@@H]1CN(Cc2cc3c(cc2OC)OCCO3)C[C@H]1C(=O)O | -28.5 |
| CN(Cc1cccc(OCCO)c1)Cc1cccc2ncccc12 | -10.8 |
| C[C@H](O)CNc1cc(-c2ccncc2)ncn1 | -170 |

| SMILES | INHIBITION [%] |
| --- | --- |
| Cc1cccc(CN2CCc3nnc(CN(C)C)n3CC2)n1 | -108 |
| CC(=O)N1CCN(CCNS(=O)(=O)c2cccc(F)c2)CC1 | -72.6 |
| COCCOCC1(CNC(=O)c2ccc(OC)cc2)C[C@@H](O)[C@@H](O)C1 (stereo not given in full) | -102 |
| CN1CCN(c2cc(Sc3cccs3)nc(N)n2)CC1CCO (stereo not given) | -77.1 |
| CCOC(=O)N1CCc2ccccc2C12CCNCC2 | 54.6 |
| COc1cccc(CC(=O)N2CCC3(CC2)OCCCC3O)c1OC (stereo not given) | -112 |
| O=C1CCCC2=Nc3nonc3NC(c3cc(Cl)ccc3F)C12 (stereo not given) | -54 |
| O=C(Cc1ccon1)N1CCN(c2ccc(F)cc2Cl)CC1 | -28.3 |
| CCN1CCN2CCCN(S(=O)(=O)c3ccc(S(C)(=O)=O)cc3)C2C1=O (stereo not given) | 20.7 |
| O=c1[nH]c(N2CCN(C3CC3)CC2)nc2c1cnn2-c1ccccc1 | 50.1 |
| CCCc1cc(NCCN2CCNC2=O)n2nccc2n1 | -34.9 |
| CN(C)C[C@@H]1CCC[C@@H]2CN(c3nccc(C(F)(F)F)n3)C[C@@H]21 | 64.8 |
| CC(C)n1cc(C(=O)N2CCN(c3cccc(C(F)(F)F)c3)CC2)cn1 | -46.5 |
| COCCN(Cc1cccs1)c1nc(CCN)nc2ccccc12 | 62.2 |
| Cc1cc(-c2cc(S(=O)(=O)N3C[C@H](C4CC4)[C@@H](N)C3)c(C)s2)[nH]n1 | 62.6 |
| Cc1ccc(C(F)(F)F)cc1C(=O)N[C@H]1CN(CCO)C[C@@H]1C1CC1 | 63.9 |
| Fc1cccc(-c2nccnc2C2CCCNC2)c1 (stereo not given) | 14.9 |
| CSc1ccc(CNC(c2ccc(F)cc2)c2nccn2C)cc1 (stereo not given) | -107 |
| FC(F)(F)Cn1cc(NCc2cscn2)cn1 | -19.1 |
| O=C(c1ccoc1)N1CC[C@@H]2O[C@@H](COCc3ccccn3)CC[C@@H]21 | -109 |
| CN(C)C(=O)c1cn2cc(-c3ccccc3Cl)n(CC3CC3)c(=O)c2n1 | 37.8 |
| COc1ccc2c(c1)C(NCCc1c(C)noc1C)CCCO2 (stereo not given) | 32.9 |
| O=C(NC1CC1)[C@@]12CCO[C@@H]1CCN(Cc1ccc3c(c1)OCO3)C2 | -28.1 |
| CC1CCN(CCNC(=O)c2ccn(-c3ccccc3)n2)CC1 | 24 |
